Test results published in PubChem BioAssay (NCATS).
Records with an inconclusive call do not appear. A number with no mark means an inactive call. Calls follow the shape of the dose curve; as a rule, active = well fitted inhibition curve with a large enough effect; inconclusive = small, poorly fitted or top-dose-only effect; inactive = flat fitted curve, though single readings scatter.
% is scaled to controls: 0 for no effect and ±100 for the full control effect.

Each compound was assayed against Calcium and integrin-binding protein 1 (Homo sapiens) (UniProt Q99828) (assay: Primary qHTS for Identification of Calcium Integrin Binding Protein 1 (CIB1) Competitor (AID 1508620;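 also: GST tagged CIB1 binding a fluorescein labelled alphaIIb integrin peptide tracer; top concentration of the series differs between compounds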)). Settings: CIB1-GST / FITC-alphaIIb peptide fluorescence polarization; series mostly up to 114 µM; activity change, negative = inhibition: at the top concentration.
Chain of Calcium and integrin-binding protein 1 (Homo sapiens) (Q99828 whole entry, looked up): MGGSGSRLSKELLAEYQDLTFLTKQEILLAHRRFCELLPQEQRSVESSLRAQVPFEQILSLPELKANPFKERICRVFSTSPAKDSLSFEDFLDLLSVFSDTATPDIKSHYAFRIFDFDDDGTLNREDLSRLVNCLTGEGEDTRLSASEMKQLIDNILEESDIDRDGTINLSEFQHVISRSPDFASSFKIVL
In short: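 CIB1-GST (1 uM final) and compound incubated 15 min at room temperature before adding FITC-alphaIIb peptide tracer (100 nM final). Competition for binding read by fluorescence polarization (ex 480, em 540) after another 15 min at room temperature.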
With `O=C(NCc1cccnc1)C1CCN(S(=O)(=O)c2cccs2)CC1` the “activity change, negative = inhibition” value was 6.96%.
In the case of `Cc1cccc(S(=O)(=O)NC2CCN(C#N)C2)c1` (stereo not given), the “activity change, negative = inhibition” value is reported as 3.85%.
For `CCOc1ccc(CCNC(=O)c2cc3sccc3n2CCN2CCN(C)CC2)cc1OCC`, the “activity change, negative = inhibition” value was -0.993%.
In the case of `NC(=O)C1CCN(c2nc(-c3ccccc3[N+](=O)[O-])cs2)CC1`, the “activity change, negative = inhibition” value is reported as -7.41%.
In the case of `CC1=C(C(=O)Nc2nc3ccccc3s2)C(c2nn(C)cc2Cl)N=C(Nc2nc3ccccc3o2)N1` (stereo not given), the “activity change, negative = inhibition” value is reported as -1.41%.
With `Cc1cc(NC(=S)N2CCN(c3cccc(C(F)(F)F)c3)CC2)nc2ccccc12` the “activity change, negative = inhibition” value was 0.0159%.
For `COc1cccc(-c2nnc3n2N=C(c2cc(OC)ccc2OC)CS3)c1`, the “activity change, negative = inhibition” value was 0.905%.
`Cc1ccc(OCCn2c(CCNC(=O)COc3ccccc3Br)nc3ccccc32)cc1` was tested, and the “activity change, negative = inhibition” value was 43.2%.
For `Cc1c(P(=S)(c2ccccc2)c2ccccc2)c2ccccc2n1CCCc1ccccc1`, the “activity change, negative = inhibition” value was 1.89%.
For `CC(C)(C)OC(=O)Cc1nnc(C(C(=O)OCc2ccccc2)c2ccccc2)o1` (stereo not given), the “activity change, negative = inhibition” value was -3.06%.
With `N#CNC(=O)c1ccc(-n2cccc2/C=C2\NC(=O)N(CC(=O)Nc3cccc(F)c3)C2=O)cc1` the “activity change, negative = inhibition” value was 6.07%.
For `Cc1cccc(-n2cnc3cc(C(=O)N4CCC(Cc5ccccc5)CC4)ccc32)c1`, the “activity change, negative = inhibition” value was -6.76%.
For `COc1ccc(C2Nc3ccccc3C(=O)N2Cc2cccnc2)cc1COc1ccc(NC(C)=O)cc1` (stereo not given), the “activity change, negative = inhibition” value was 1.98%.
With `O=[S+]([O-])(c1ccc2c(c1)OCCO2)N1CCN([S+](=O)([O-])c2ccc(F)cc2Br)CC1` the “activity change, negative = inhibition” value was -1%.
With `Nc1ccccc1S(=O)(=O)Nc1cccc2cccnc12` the “activity change, negative = inhibition” value was -8.97%.
`Cc1ccc(S(=O)(=O)Nc2cnccc2C(=O)Nc2ccc(-n3cncn3)cc2)cc1` was tested, and the “activity change, negative = inhibition” value was -15.6%.
In the case of `COc1cc(O)c(C(CC(=O)N2CCCC(C(C)C)C2)c2ccc3c(c2)OCO3)c(OC)c1` (stereo not given), the “activity change, negative = inhibition” value is reported as -0.858% [at 228 µM].
For `Oc1ccc(CNc2ccccc2C(F)(F)F)c2cccnc12`, the “activity change, negative = inhibition” value was 18.7%.
In the case of `CCOC(=O)c1cccc(-n2cccc2/C=C2\NC(=O)N(CC(=O)O)C2=O)c1`, the “activity change, negative = inhibition” value is reported as 3.97%.
For `CC(=O)Nc1sc2c(c1-c1nc3ccccc3s1)CCS(=O)(=O)C2`, the “activity change, negative = inhibition” value was 4.25%.
With `N#Cc1cccc(-c2ccc(NC(=O)c3cccs3)cn2)c1` the “activity change, negative = inhibition” value was 1.34%.
`O=S(=O)(c1ccsc1)N1CCN(c2nc(-c3cccs3)nc3ccccc23)CC1` was tested, and the “activity change, negative = inhibition” value was 1.91%.
`Oc1cc(Nc2ccc(N3CCCCC3)cc2)cc2cccnc12` was tested, and the “activity change, negative = inhibition” value was -11.9%.
With `Brc1ccc(-c2ccc(C3Nc4cccc5cccc(c45)N3)o2)cc1` the “activity change, negative = inhibition” value was -20.5%.
With `COc1ccccc1C(=O)OCC#CCSc1nnc(-c2cccc3ccccc23)o1` the “activity change, negative = inhibition” value was 5.37%.
In the case of `COc1cc(OC)c2c(c1)OC(=O)CC2c1ccc2c(c1)OCO2` (stereo not given), the “activity change, negative = inhibition” value is reported as -0.25% [at 228 µM].
`O=C(Nc1ncc(Cc2ccc(C(F)(F)F)cc2)s1)c1ccc(-c2ccccc2)o1` was tested, and the “activity change, negative = inhibition” value was 2.56%.
With `Cc1ccc(OCCn2c(CCNC(=O)c3cccs3)nc3ccccc32)cc1` the “activity change, negative = inhibition” value was 0.657%.
`O=C(O)c1ccc2c(c1)C(=O)N([C@@H](C(=O)O)C(c1ccccc1)c1ccccc1)C2=O` was tested, and the “activity change, negative = inhibition” value was -3.5%.
In the case of `Cc1cc(C)nc(NC(=S)N2CCN(c3ccc(C(=O)O)cc3)CC2)c1`, the “activity change, negative = inhibition” value is reported as -6.82%.
For `O=C(Nc1ncc(Cc2ccc(C(F)(F)F)cc2)s1)c1ncc(-c2ccccc2)[nH]1`, the “activity change, negative = inhibition” value was 3.58%.
`NC(=O)c1cccc(C[C@H](C(=O)O)N2C(=O)c3ccc(C(=O)O)cc3C2=O)c1` was tested, and the “activity change, negative = inhibition” value was -0.299%.
With `NC(=O)C1CCN(c2nc(-c3ccc(OCc4ccccc4)cc3)cs2)CC1` the “activity change, negative = inhibition” value was -4.3%.
With `Fc1ccc(Nc2nc(-c3ccnc(C(F)(F)F)c3)nc3ccccc23)cc1F` the “activity change, negative = inhibition” value was 0.738%.
With `Cc1cc(C)nc(NC(=S)N2CCN(c3nc4ccccc4s3)CC2)c1` the “activity change, negative = inhibition” value was -3.82%.
In the case of `COc1cc(OC)c(C(CC(=O)N2CC(C)CC(C)C2)c2ccc3c(c2)OCO3)c(OCC(N)=O)c1` (stereo not given), the “activity change, negative = inhibition” value is reported as -2.25% [at 228 µM].
`CCOc1ccc(CCN(C)C(=O)c2cc3sccc3n2Cc2ccccc2)cc1OCC` was tested, and the “activity change, negative = inhibition” value was 6.47%.
With `Cc1cc(NS(=O)(=O)c2ccc3c(c2)CCC(=O)N3)ccc1Cl` the “activity change, negative = inhibition” value was -8.29%.
In the case of `c1nc(NCc2ccc3c(c2)OCO3)c2cc(-c3ccoc3)ccc2n1`, the “activity change, negative = inhibition” value is reported as 9.37%.
For `CCOc1cccc(-c2cc(-c3n[nH]c(=S)n3CC)c3ccccc3n2)c1`, the “activity change, negative = inhibition” value was -4.54%.
